Experimental findings from PubChem BioAssay (NCATS) are described below.

Results filed as inconclusive are left out. Values without a mark were called inactive. The source made the active and inactive calls. Calls follow the shape of the dose curve; as a rule, active = well fitted curve in the direction sought with a large enough effect; inconclusive = small, poorly fitted or top-dose-only effect, or another doubt; inactive = no such curve, though single readings can be large; an effect the other way counts as inactive or inconclusive.

In one experiment the test system is MCC-13. Description: qHTS assay to identify novel small-molecules to repurpose for Merkel cell carcinoma treatment (AID 1296009). Also: nearly all actives have a fitted effect of over 60% in size. As to conditions: MCC and control cell lines, CellTiter-Glo viability, 72 h; series mostly up to 46 µM. The gist of the method:
(§1)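 qHTS format: cells treated with library compounds in DMSO across 8 (NPC) or 11 (MIPE) concentrations. Readout after 72 hr at 37 degree celsius was CellTiter-Glo luminescence.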

A further experiment concerns MCC-26. The description is as above. As to conditions: MCC and control cell lines, CellTiter-Glo viability, 72 h; series mostly up to 46 µM. In outline: as §1
Background: ATP-based viability assays read luminescence as a measure of living cells.

The next experiment has as its system MKL-1. Described as above. The conditions noted are these: MCC and control cell lines, CellTiter-Glo viability, 72 h; series mostly up to 46 µM. The gist of the method: as §1
The test system of the next experiment is MKL-2. The description is as above. The conditions noted are these: MCC and control cell lines, CellTiter-Glo viability, 72 h; series mostly up to 46 µM. The gist of the method:
as §1

The next experiment relates to UISO. Described as above. The conditions noted are these: MCC and control cell lines, CellTiter-Glo viability, 72 h; series mostly up to 46 µM. In outline:
as §1

The next experiment relates to WaGa. Described as above. The conditions noted are these: MCC and control cell lines, CellTiter-Glo viability, 72 h; series mostly up to 46 µM. In outline: as §1
For a further experiment, the system named is C33A. Briefly: Primary qHTS to identify gynecologic anti-cancer compounds using libraries of approved drugs and bioactive compounds (AID 1345084). Also: nearly all actives have a fitted effect of over 55% in size. As to conditions: Gynecologic cancer cell panel viability, ATPlite luminescence, 48 h; series mostly up to 57.5 µM. In outline:
(§2)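 Cells, 1,000 per well, plated 16 h, then exposed 48 h at 37 C to compounds. Viability by ATPlite luminescence after 15 min at room temperature.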
A general note: Quantitative high-throughput screening tests each substance at several concentrations.

The next experiment relates to CAOV3. The experiment is described as above. The conditions noted are these: Gynecologic cancer cell panel viability, ATPlite luminescence, 48 h; series mostly up to 57.5 µM. The gist of the method: as §2
The next experiment has as its system CASKI. The description is as above. The conditions noted are these: Gynecologic cancer cell panel viability, ATPlite luminescence, 48 h; series mostly up to 57.5 µM. The gist of the method: as §2
The subject of another experiment is Es-2. The description is as above. As to conditions: Gynecologic cancer cell panel viability, ATPlite luminescence, 48 h; series mostly up to 57.5 µM. The gist of the method:
as §2

For the next experiment, the system named is Hek293T. The description is as above. As to conditions: Gynecologic cancer cell panel viability, ATPlite luminescence, 48 h, control line for the selectivity index; series mostly up to 57.5 µM. The gist of the method: as §2
Another experiment relates to JEG-3. The experiment is described as above. The conditions noted are these: Gynecologic cancer cell panel viability, ATPlite luminescence, 48 h; series mostly up to 57.5 µM. In outline:
as §2

In another experiment the test system is OV90. Described as above. The conditions noted are these: Gynecologic cancer cell panel viability, ATPlite luminescence, 48 h; series mostly up to 57.5 µM. In outline:
as §2

The subject of the next experiment is PA-1. The experiment is described as above. As to conditions: Gynecologic cancer cell panel viability, ATPlite luminescence, 48 h; series mostly up to 57.5 µM. In outline: as §2
The test system of a further experiment is SKOV3. The description is as above. The conditions noted are these: Gynecologic cancer cell panel viability, ATPlite luminescence, 48 h; series mostly up to 57.5 µM. The gist of the method: as §2
The test system of another experiment is Tov-21-G. The experiment is described as above. As to conditions: Gynecologic cancer cell panel viability, ATPlite luminescence, 48 h; series mostly up to 57.5 µM. In outline: as §2
A further experiment relates to Tov112D. Described as above. The conditions noted are these: Gynecologic cancer cell panel viability, ATPlite luminescence, 48 h; series mostly up to 57.5 µM. The gist of the method:
as §2

Experiment [1] can be described thus: Drug repurposing screens with cells derived from glioblastoma tumor samples (AID 1345199). Also: nearly all actives have a fitted effect of over 40% in size. Also: potency is read from the fitted curve at half-maximal effect. The conditions noted are these: GBM patient neurospheres viability, ATP luminescence, 48 h. In outline:
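Four patient lines of CD133+ GBM neurospheres were screened at several concentrations; hits were retested in those lines plus three slower-growing GBM lines, using 48-hour treatment and ATP-based viability.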

For a further experiment, the system named is HeLa. Briefly: Primary qHTS to identify gynecologic anti-cancer compounds using libraries of approved drugs and bioactive compounds (AID 1345084). Also: nearly all actives have a fitted effect of over 55% in size. As to conditions: Gynecologic cancer cell panel viability, ATPlite luminescence, 48 h; series mostly up to 57.5 µM. In outline:
as §2

Setting [2] is: at 45.9 µM (top of the series), tumour line B.
[3] abbreviates: at 45.9 µM (top of the series), tumour line D.
Where [4] appears, read: at 46 µM (top of the series), tumour line A.
[5] abbreviates: at 46.1 µM (top of the series), tumour line C.
[6] abbreviates: at 20 µM (top of the series), tumour line C.
Setting [7] is: at 21.2 µM (top of the series), tumour line B.
Setting [8] is: at 21.2 µM (top of the series), tumour line D.
% is scaled to controls: 0 for no effect and ±100 for the full control effect.

Consider `CCCN(CCC)C(=O)C(CCC(=O)O)NC(=O)c1ccccc1` (stereo unspecified), for which the Potency result with MCC-13, in the experiment on MCC-26, in the experiment with MKL-1, with MKL-2, in the experiment with UISO and with WaGa was “inactive” in each case. Further, the Potency result in the experiment with C33A, in the experiment with CAOV3, with CASKI, in the experiment with Es-2, in the experiment on Hek293T and with JEG-3 was “inactive” each time. Also, the Potency entry in the experiment with OV90, with PA-1, in the experiment with SKOV3, in the experiment with Tov-21-G and in the experiment on Tov112D was “inactive” throughout. Further, the activity, negative = cell killing in [1] (setting [2]) is 1.78%; in [1] (setting [3]), -1.59%; in experiment [1] (setting [4]), -28.4%; in [1] (setting [5]) it was -13.4%.

As for `CCN(CC)CCNC(=O)c1cc(S(C)(=O)=O)ccc1OC`, the Potency result in the experiment with MCC-13, with MCC-26, with MKL-1, in the experiment on MKL-2, in the experiment with UISO and with WaGa was “inactive” in each case. Also, the Potency entry in the experiment on C33A, with CAOV3, in the experiment on CASKI, with Es-2, in the experiment with JEG-3 and in the experiment with OV90 was “inactive” in each case. Besides, the Potency result with PA-1, in the experiment on SKOV3, in the experiment with Tov-21-G and with Tov112D was “inactive” each time. Besides, the activity, negative = cell killing in experiment [1] (setting [6]) was -10.9%; in experiment [1] (setting [7]), -7.73%; in experiment [1] (setting [8]), -4.2%.

`CN1CCN(C2=Nc3ccccc3Oc3ccc(Cl)cc32)CC1`: the Potency entry with MCC-13, in the experiment on MCC-26, with MKL-1, in the experiment with UISO, in the experiment with WaGa and in the experiment with C33A was “inactive” each time. Also, the Potency entry in the experiment with CAOV3, in the experiment with CASKI, with Es-2, with HeLa, in the experiment with Hek293T and in the experiment on JEG-3 was “inactive” each time. Further, the Potency result in the experiment on PA-1, in the experiment with SKOV3, with Tov-21-G and with Tov112D was “inactive” each time. The activity, negative = cell killing in experiment [1] (setting [6]) is -15.4%; in experiment [1] (setting [7]), -17.3%; in [1] (setting [8]), -18.3%. In addition, the Potency in experiment [1] (tumour line A) was 12.6 µM (active).

Take `CNCCC(Oc1ccccc1OC)c1ccccc1` (stereo unspecified): the Potency entry in the experiment with MCC-13, in the experiment on MCC-26, in the experiment on MKL-1, in the experiment with MKL-2, in the experiment on UISO and in the experiment with WaGa was “inactive” in each case. Besides, the Potency result with C33A, with CASKI, in the experiment on Es-2, in the experiment on Hek293T, with JEG-3 and in the experiment with PA-1 was “inactive” each time. For the same molecule, the Potency entry in the experiment on SKOV3, in the experiment on Tov-21-G and in the experiment on Tov112D was “inactive” throughout. The figures for the activity, negative = cell killing in experiment [1] (setting [2]), in [1] (setting [3]) and in [1] (setting [5]) were -10.4%, -19.1% and -16.2%, respectively. The Potency in experiment [1] (tumour line A) is 12.6 µM (active).

As to `CCCCNC(=O)NS(=O)(=O)c1ccc(C)cc1`, the Potency result with MCC-13, in the experiment on MCC-26, with MKL-1, in the experiment with MKL-2, with UISO and in the experiment on WaGa was “inactive” each time. The Potency result in the experiment on C33A, in the experiment on CASKI, in the experiment on Es-2, in the experiment on HeLa, in the experiment on Hek293T and with JEG-3 was “inactive” in each case. The Potency entry in the experiment on OV90, with PA-1, in the experiment with SKOV3, in the experiment with Tov-21-G and in the experiment with Tov112D was “inactive” each time. Besides, the activity, negative = cell killing in experiment [1] (setting [2]) was -7.32%; in experiment [1] (setting [3]), -11.9%; in experiment [1] (setting [4]), -4.33%; in [1] (setting [5]), 8.27%.

Turning to `C#CCN(C)CCCOc1ccc(Cl)cc1Cl`, the Potency result in the experiment on MCC-13, with MCC-26, with MKL-1, with MKL-2, in the experiment with UISO and with WaGa was “inactive” in each case. In addition, the Potency result in the experiment with C33A, with CAOV3, in the experiment with CASKI, with Es-2, in the experiment with Hek293T and in the experiment on JEG-3 was “inactive” in each case. Moreover, the Potency result in the experiment on OV90, with PA-1, in the experiment on SKOV3, in the experiment on Tov-21-G and in the experiment on Tov112D was “inactive” in each case. Moreover, the activity, negative = cell killing in experiment [1] (setting [2]) is -0.374%; in experiment [1] (setting [3]), -15.7%; in experiment [1] (setting [4]) it was -39.4%; in [1] (setting [5]), -14.2%.
